Test results as given in PubChem BioAssay (NCATS).
“And” between values parts separate entries of the source, which are not always exact repeats. Identical values can stand only once. Results filed as inconclusive are left out. The source made the active and inactive calls. Unless noted, the call rests on the fitted dose curve; in most records, active means well fitted curve in the direction sought with a large enough effect; inconclusive means small, poorly fitted or top-dose-only effect, or another doubt; inactive means no such curve, though single readings can be large; an effect the other way counts as inactive or inconclusive.

Columns and labels:
[1] = Cell Viability - MRC5 (AID 434; calls by dose curve;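 further: potency means the concentration at half of the fitted maximal effect; cells exposed to compound for 40 hours at 37 °C; potency reflects cytotoxicity seen as loss of intracellular ATP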); conditions: MRC5 lung fibroblast viability, qHTS
Method in brief: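 qHTS cytotoxicity in human lung fibroblast MRC5 cells; 40 hr treatment, 37 °C; cellular ATP by luciferase luminescence; DMSO = 0%, 100 uM tamoxifen = 100% inhibition; Hill-fit AC50.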

[2] = Cellular Toxicity (caspase-3) HepG2 (AID 654); conditions: HepG2 caspase-3 activation, luminescence; series mostly up to 92.2 µM;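 further: cells exposed to compound for 16 hours before reading; 0% = DMSO alone and 100% = caspase signal from 100 µM tamoxifen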
Method in brief: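 qHTS, HepG2, 1500 cells/well, complete medium; cpd 16 h 37 °C; Caspase-Glo 3/7, 20 min RT; lum. Norm: DMSO vs 100 uM tamoxifen; AC50 Hill fit.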

[3] = Cellular Toxicity (caspase-3) HUV-EC-C (AID 656); conditions: HUV-EC-C cells, caspase-3 activation (apoptosis); series mostly up to 92.2 µM
Method in brief: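 Read-out: luminescence proportional to caspase 3/7 activity, measured 20 min after adding Caspase-Glo 3/7 reagent. Cells (HUV-EC-C) had received compound for 16 hr at 37°C. Increases relative to DMSO and 100 uM tamoxifen gave concentration-response AC50 values.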

[4] = Cellular Toxicity (caspase-3) SHSY5Y (AID 657); conditions: SH-SY5Y caspase-3 activation; series mostly up to 91.7 µM
Method in brief: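 Cells plated and incubated 5 h at 37 °C, dosed over a concentration range, incubated 16 h, then given Caspase-Glo 3/7 reagent for 1 h at room temperature before luminescence reading. Staurosporine (10 uM) defined full stimulation.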

[5] = Cellular Toxicity (caspase-3) MRC-5 (AID 659); conditions: MRC-5 cells, luminescence, normalized: DMSO 0%, 10 µM staurosporine 100%; series mostly up to 91.7 µM
Method in brief: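 Concentration-dependent caspase 3/7 activation is measured in human normal lung fibroblasts (MRC-5) following 16-hour treatment. AC50 values come from standard Hill-equation modeling of luminescence normalized to DMSO and 10 uM staurosporine.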

[6] = Cellular Toxicity (caspase-3) Mesangial (AID 660); conditions: mesangial cells, normalized: DMSO 0%, 100 µM tamoxifen 100%; series mostly up to 91.7 µM;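 further: cells exposed to compound for 16 h before the caspase read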
Method in brief: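 Concentration-response qHTS: compound-induced rise in caspase 3/7 luminescence in human mesangial cells after 16 h, normalized to DMSO and 100 uM tamoxifen controls.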

[7] = Cellular Toxicity (caspase-3) SK-N-SH (AID 661); conditions: SK-N-SH caspase-3 activation, qHTS, DMSO as zero, staurosporine as full; series mostly up to 91.7 µM
Method in brief: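 Caspase 3/7 activation is measured as a luminescence increase from aminoluciferin released by substrate cleavage in SK-N-SH cells after 16 hr compound treatment; values are AC50 from concentration-response curves.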

[8] = Cellular Toxicity (caspase-3) H-4-II-E (AID 663); conditions: H-4-II-E rat hepatoma; Potency: caspase-3 activation; series mostly up to 92.2 µM;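 further: cells exposed to compound for 16 hr before readout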
Method in brief: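 Apoptosis induction is scored as increased luminescence from caspase 3/7 substrate cleavage in rat hepatoma H-4-II-E cells exposed to compound for 16 hr. Activity is scaled between DMSO and 100 uM tamoxifen.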

[9] = Cellular Toxicity (caspase-3) N2a (AID 665); conditions: N2a cells, luminescence, normalized: DMSO 0%, 10 µM staurosporine 100%; series mostly up to 92.2 µM;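 further: compound exposure lasted 16 h at 37 °C before readout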
Method in brief: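 Plated mouse neuroblastoma N2a cells received titrated compounds for 16 h in complete medium. Caspase activity was then detected with a peptide-aminoluciferin luminescent reagent.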

[10] = Cellular Toxicity (caspase-3) NIH 3T3 (AID 666); conditions: NIH 3T3 caspase-3 activation, apoptosis/toxicity, 0% DMSO, 100% is 100 µM tamoxifen; series mostly up to 92.2 µM;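 further: caspase signal read after 16 h compound exposure; 0% = DMSO basal and 100% = 100 µM tamoxifen stimulation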
Method in brief: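 Concentration-response qHTS in NIH 3T3 mouse fibroblasts scores caspase-3/7 activation as rising luminescence after 16 hr compound exposure. Signals are scaled between DMSO-only and 100 uM tamoxifen.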

[11] = Cellular Toxicity (caspase-3) Renal Proximal Tubule (AID 667); conditions: renal proximal tubule cells, primary cells freshly taken from rat; Potency: caspase-3 activation; series mostly up to 91.7 µM;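 further: cells exposed to compound for 16 hours at 37 °C before detection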
Method in brief: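 In qHTS format, rat primary proximal tubule cells seeded at 1000 per well are exposed to compounds for 16 hours at 37 °C. An increase in Caspase-Glo 3/7 luminescence indicates caspase activation.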

[12] = MultiTox-Fluor Cytotoxicity Assay - LYMP1-001 - Dead Cells (AID 946); conditions: LYMP1-001 lymphoblastoid cells, dead-cell protease fluorescence; series mostly up to 92.2 µM;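 further: 0% = DMSO and 100% = tetraoctylammonium bromide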
Method in brief: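 Seed 2500 LYMP1-001 cells/well, incubate 5 hr at 37 C; add compound, 16 hr at 37 C; add MultiTox-Fluor reagent, 60 min RT; read dead-cell fluorescence Ex/Em=485/520. Normalize to DMSO and 15 uM tetraoctylammonium bromide.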

[13] = Cell Viability - LYMP1-002 - Assay at 16 hr (AID 948); conditions: LYMP1-002 lymphoblastoid cell viability; series mostly up to 92.2 µM;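 further: 0% = DMSO alone and full effect = 92 µM tetraoctylammonium bromide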
Method in brief: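 Acute cytotoxicity is scored as a concentration-dependent fall in intracellular ATP in a human lymphoblastoid line (LYMP1-002) after 16 hr compound exposure at 37 C, measured by luciferase luminescence.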

[14] = MultiTox-Fluor Cytotoxicity Assay - LYMP1-002 - Live Cells (AID 955); conditions: LYMP1-002 lymphoblastoid live-cell protease fluorescence viability; series mostly up to 46.1 µM; further: on the % scale 0 is the no-effect control and ±100 the full control effect
Method in brief: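 Cytotoxicity in the human lymphoblastoid line LYMP1-002 is measured as loss of live-cell protease activity after 16 h treatment in complete culture medium. AC50 is derived from Hill-equation fits of qHTS concentration-response data.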

[15] = MultiTox-Fluor Cytotoxicity Assay - LYMP1-003 - Live Cells (AID 962); conditions: LYMP1-003 lymphoblastoid cells, MultiTox-Fluor live-cell protease fluorescence; series mostly up to 92.2 µM;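 further: 0% = DMSO only and full loss = 92 µM tetraoctylammonium bromide; cytotoxic hits lower the live-cell protease signal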
Method in brief: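 Cells plated at 2500 per well and incubated 5 hr; compounds added and incubated 16 hr at 37 C; MultiTox-Fluor reagent added for 60 min at room temperature; fluorescence of liberated AFC measured at 405/510 nm.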

[16] = Cell Viability - LYMP1-003 - Assay at 24 hr (AID 963); conditions: LYMP1-003 lymphoblastoid cell viability; series mostly up to 92.2 µM;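 further: plate controls were DMSO only for no effect and tetraoctylammonium bromide positive control for full effect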
Method in brief: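 Acute toxicity in LYMP1-003 lymphoblastoid cells: 24 hr compound treatment at 37 C, ATP measured with CellTiter-Glo after 30 min at room temperature. AC50 derived by fitting the Hill equation to qHTS titrations.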

[17] = Cell Viability - LYMP1-002 - Assay at 24 hr (AID 993); conditions: LYMP1-002 lymphoblastoid cells viability; series mostly up to 92.2 µM; further: on the % scale 0 is the no-effect control and ±100 the full control effect
Method in brief: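 qHTS, LYMP1-002 lymphoblastoid, 24 h cpd, 37 C, CellTiter-Glo ATP luminescence; AC50 via Hill eq.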

[18] = qHTS Assay for Identification of Small Molecule Inducers of Hypoxia Response (AID 2120; active means well fitted curve in the direction sought with a large enough effect in the signal ratio, with a control signal flat, not every such curve was filed as active; the % refers to the signal ratio; further: 0% is about no effect); conditions: hypoxia response reporter cells, beta-lactamase ratio readout; series mostly up to 104 µM
Method in brief: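 Induction of beta-lactamase reporter activity was measured in CellSensor HRE-bla ME-180 cells after 17 h compound treatment at 37 degrees C, using CCF4 substrate and the 460nm/530nm emission ratio to derive AC50 values.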

[19] = biological target: Peroxisome proliferator-activated receptor alpha (Homo sapiens) (UniProt Q07869); assay: qHTS assay for small molecule agonists of the peroxisome proliferator-activated receptor alpha (PPARalpha) signaling pathway (AID 651778); conditions: PathHunter PPARalpha complementation, chemiluminescence, 6 h; max response: active compounds read high; further: % of control where 0% means no effect
Peroxisome proliferator-activated receptor alpha (Homo sapiens), sequence (Q07869 whole entry, looked up): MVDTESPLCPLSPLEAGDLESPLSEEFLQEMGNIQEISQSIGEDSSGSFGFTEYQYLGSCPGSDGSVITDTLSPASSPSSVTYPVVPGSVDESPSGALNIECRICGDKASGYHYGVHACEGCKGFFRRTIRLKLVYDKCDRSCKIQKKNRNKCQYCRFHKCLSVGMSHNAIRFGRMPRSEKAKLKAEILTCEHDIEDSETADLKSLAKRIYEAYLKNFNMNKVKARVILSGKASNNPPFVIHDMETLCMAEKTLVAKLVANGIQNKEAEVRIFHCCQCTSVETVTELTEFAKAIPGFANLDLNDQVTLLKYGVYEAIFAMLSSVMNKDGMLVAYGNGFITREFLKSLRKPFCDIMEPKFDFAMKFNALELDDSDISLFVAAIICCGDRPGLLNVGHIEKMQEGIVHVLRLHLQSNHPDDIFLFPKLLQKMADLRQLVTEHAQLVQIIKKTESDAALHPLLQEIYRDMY
Method in brief: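 Chemiluminescence from complemented enzyme reported PPARalpha activation in cells after 6 hr of compound treatment at 37 C. The detection reagent was incubated for 60 min at room temperature, and compounds were scored as agonists.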

[20] = qHTS assay for small molecule agonists of the antioxidant response element (ARE) signaling pathway measured by Nrf2-dependant transcriptional activity - cell viability counter screen (AID 720653; active means well fitted curve in the direction sought with a large enough effect in the repeat runs; an effect the other way counts as inactive or inconclusive; further: on the % scale 0 is the no-effect control and ±100 the full control effect); conditions: ARE-bla HepG2 viability, CellTiter-Glo ATP luminescence, 16 h; max response: active compounds read low
Method in brief: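 Cytotoxicity counter screen: intracellular ATP quantified by CellTiter-Glo luminescence in the same ARE-bla HepG2 plates, after 16 h compound exposure and a 2 h beta-lactamase substrate step.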

Cc1ccc2ccc3cccc4ccc1c2c34
inactive: Potency [1] > 92 µM | Potency [2] | Potency [3] | Potency [4] | outcome [5] | outcome [6] | outcome [7] | Potency [8] | outcome [9] | outcome [10] | Potency [11] | Potency [12] | Potency [13] | outcome [14] | Potency [15] | Potency [16] | Potency [17] | Potency [18] | max response [19] -2.03% | max response [20] 2.48%

Oc1c(Cl)cc(Cl)c(Cl)c1Cl
inactive: Potency [1] > 92 µM | Potency [2] | Potency [3] | Potency [4] | outcome [5] | outcome [6] | outcome [7] | Potency [8] | outcome [9] | outcome [10] | Potency [11] | Potency [12] | Potency [13] | outcome [14] | Potency [15] | Potency [16] | Potency [17] | Potency [18] | max response [19] 4.27% | max response [20] -1.59% and 6.5%

NC(=O)c1ccc([N+](=O)[O-])cc1
inactive: Potency [1] > 92 µM | Potency [2] | Potency [3] | Potency [4] | outcome [5] | outcome [6] | outcome [7] | Potency [8] | outcome [9] | outcome [10] | Potency [11] | Potency [12] | Potency [13] | outcome [14] | Potency [15] | Potency [16] | Potency [17] | Potency [18] | max response [19] -2.18% | max response [20] 5.8%

C/C(Cl)=C/CCl
inactive: Potency [1] > 92 µM | Potency [2] | Potency [3] | Potency [4] | outcome [5] | outcome [6] | outcome [7] | Potency [8] | outcome [9] | outcome [10] | Potency [11] | Potency [12] | Potency [13] | outcome [14] | Potency [15] | Potency [16] | Potency [17] | Potency [18] | max response [19] -4.68% | max response [20] 5.48%

Oc1ccc2c(c1)OCO2
inactive: Potency [1] > 92 µM | Potency [2] | Potency [3] | Potency [4] | outcome [5] | outcome [6] | outcome [7] | Potency [8] | outcome [9] | outcome [10] | Potency [11] | Potency [12] | Potency [13] | outcome [14] | Potency [15] | Potency [16] | Potency [17] | Potency [18] | max response [19] -2.87% | max response [20] 5%

CC(=O)OC1CC(C)OC(C)O1 (stereo not given)
inactive: Potency [1] > 92 µM | Potency [2] | Potency [3] | Potency [4] | outcome [5] | outcome [6] | outcome [7] | Potency [8] | outcome [9] | outcome [10] | Potency [11] | Potency [12] | Potency [13] | outcome [14] | Potency [15] | Potency [16] | Potency [17] | Potency [18] | max response [19] -4.25% and 0.0018% | max response [20] 6.75% and -0.741%

C=Cc1cccc(C)c1
inactive: Potency [1] > 92 µM | Potency [2] | Potency [3] | Potency [4] | outcome [5] | outcome [6] | outcome [7] | Potency [8] | outcome [9] | outcome [10] | Potency [11] | Potency [12] | Potency [13] | outcome [14] | Potency [15] | Potency [16] | Potency [17] | Potency [18] | max response [19] -4.17% | max response [20] 10.9%

CCCCOC(=O)COc1ccc(Cl)cc1Cl
inactive: Potency [1] > 92 µM | Potency [2] | Potency [3] | Potency [4] | outcome [5] | outcome [6] | outcome [7] | Potency [8] | outcome [9] | outcome [10] | Potency [11] | Potency [12] | Potency [13] | outcome [14] | Potency [15] | Potency [16] | Potency [17] | Potency [18] | max response [19] 7.72% and -1.16% | max response [20] -6.14% and -13.6%

O=[N+]([O-])c1ccc(F)cc1F
inactive: Potency [1] > 92 µM | Potency [2] | Potency [3] | Potency [4] | outcome [5] | outcome [6] | outcome [7] | Potency [8] | outcome [9] | outcome [10] | Potency [11] | Potency [12] | Potency [13] | outcome [14] | Potency [15] | Potency [16] | Potency [17] | Potency [18] | max response [19] -5.98% | max response [20] 13.3%

CCCC(=O)OC(=O)CCC
inactive: Potency [1] > 92 µM | Potency [2] | Potency [3] | Potency [4] | outcome [5] | outcome [6] | outcome [7] | Potency [8] | outcome [9] | outcome [10] | Potency [11] | Potency [12] | Potency [13] | outcome [14] | Potency [15] | Potency [16] | Potency [17] | Potency [18] | max response [19] -9.39% and -1.32% | max response [20] -5.41% and 18.3%

CC(=O)OCc1ccc2c(c1)OCO2
inactive: Potency [1] > 92 µM | Potency [2] | Potency [3] | Potency [4] | outcome [5] | outcome [6] | outcome [7] | Potency [8] | outcome [9] | outcome [10] | Potency [11] | Potency [12] | Potency [13] | outcome [14] | Potency [15] | Potency [16] | Potency [17] | Potency [18] | max response [19] -4.72% | max response [20] -6.13%

CCC(Cl)CC(Cl)C(Cl)C(Cl)C(Cl)C(C)Cl (stereo not given)
inactive: Potency [1] > 92 µM | Potency [2] | Potency [3] | Potency [4] | outcome [5] | outcome [6] | outcome [7] | Potency [8] | outcome [9] | outcome [10] | Potency [11] | Potency [12] | Potency [13] | outcome [14] | Potency [15] | Potency [16] | Potency [17] | Potency [18] | max response [19] -3.58% | max response [20] -9.68%
